Values joined by “and” are separate entries in the source; they are usually repeats but may differ in a detail not shown here. Identical values can stand only once. Records with an inconclusive call do not appear. Some structures have more than one record in an assay (separate samples or runs), and their calls can disagree. Active and inactive are the calls of the source. Unless noted, the call rests on the fitted dose curve; in most records, active means well fitted curve in the direction sought with a large enough effect in the repeat runs; inconclusive means weak or mixed curves; inactive means no such curve, though single readings can be large; an effect the other way counts as inactive or inconclusive.
How the values were obtained:
[1] = qHTS assay to identify small molecule agonists of the RXR signaling pathway - cell viability counter screen (AID 1159529); further: nearly all actives have a fitted effect of over 50% in size; further: potency means the concentration at half of the fitted maximal effect
In short: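 Luminescence from CellTiter-Glo (30 min, RT) measured viability in the same wells as the beta-lactamase reporter readout. Cells: GeneBLAzer RXR-alpha HEK 293T, 2% charcoal-stripped FBS. Compound exposure 16 hr, 37 C.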

[2] = qHTS assay to identify small molecule antagonists of the retinoid acid receptor (RAR) signaling pathway - cell viability counter screen (AID 1159551); further: nearly all actives have a fitted effect of over 35% in size
In short: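 C3RL4 RARE-luciferase cells, 1,000/well, incubated overnight, then dosed with compound plus 1 uM retinol (final). After 6 hr at 37 C, viability read by CellTiter-Glo ATP luminescence following 30 min at room temperature.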

[3] = qHTS assay to identify small molecule antagonists of the retinoic acid receptor (RAR) signaling pathway (AID 1159552; further: nearly all actives have a fitted effect of over 50% in size)
In short: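 Luminescence from a RARE luciferase reporter in C3RL4 cells served as read-out. Cells received compounds together with 1 uM final retinol and incubated 6 hr at 37 C before detection reagent was added for 30 min at room temperature.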

[4] = qHTS assay to identify small molecule agonists of the retinoic acid receptor (RAR) signaling pathway (AID 1159553); settings: C3RL4 RARE luciferase reporter, agonist, 6 h
In short: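 C3RL4 RARE-luciferase cells were seeded at 1,000/well and grown overnight at 37 C, then exposed to compounds for 6 hr at 37 C, 5% CO2. Luciferase reagent was added and luminescence was read after 30 min at room temperature.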

[5] = qHTS assay to identify small molecule antagonists of the estrogen related receptor (ERR) signaling pathway from Tox21 library - cell viability counter screen (AID 1224834); further: nearly all actives have a fitted effect of over 30% in size; further: potency means the concentration at half of the fitted maximal effect
In short: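 ERR reporter cells, 2,000 per well, rested 6 h, then exposed to compound in DMSO for 17.5 hours at 37 C. Viability read as fluorescence after 30 min with CellTiter-Fluor.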

[6] = molecular target: Luciferin 4-monooxygenase (Photinus pyralis) (UniProt P08659); experiment: qHTS assay to identify small molecule inhibitors of firefly luciferase (AID 1224835); further: nearly all actives have a fitted effect of over 25% in size; further: potency means the concentration at half of the fitted maximal effect
In short: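 Quantitative HTS format; KM concentrations of both substrates. Purified P. pyralis FLuc activity quantified from luminescence images.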

[7] = qHTS assay to identify small molecule agonists of the constitutive androstane receptor (CAR) signaling pathway - cell viability counter screen (AID 1224836); further: nearly all actives have a fitted effect of over 45% in size
In short: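 Viability read-out: CellTiter-Fluor fluorescence after 23 h compound exposure at 37 C/5% CO2 in double-stable HepG2-CYP2B6-hCAR cells, with PK11195 present at 0.75 uM final; compounds tested in 15-point titration.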

[8] = qHTS assay to identify small molecule antagonists of the constitutive androstane receptor (CAR) signaling pathway - cell viability counter screen (AID 1224837); further: nearly all actives have a fitted effect of over 45% in size
In short: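 HepG2 cells stably carrying hCAR and CYP2B6-2.2kb reporter, stimulated with 50 nM CITCO and compounds at 15 concentrations for 23 h at 37 C. Viability measured by CellTiter-Fluor fluorescence.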

[9] = molecular target: Nuclear receptor subfamily 1 group I member 3 (Homo sapiens) (UniProt Q14994); experiment: qHTS assay to identify small molecule agonists of the constitutive androstane receptor (CAR) signaling pathway (AID 1224839); further: nearly all actives have a fitted effect of over 15% in size; further: potency means the concentration at half of the fitted maximal effect
In short: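 Luminescence read-out (ONE-Glo, 30 min, room temperature) from double-stable HepG2-CYP2B6-hCAR cells exposed 24 h to 15-point compound series in presence of 0.75 uM PK11195 final.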

[10] = qHTS assay to identify small molecule antagonists of the estrogen related receptor signaling pathway with the pleiotropic PPARgamma coactivator (PGC) from Tox21 10K library - cell viability counter screen (AID 1224840; active means well fitted cell-killing curve with a large enough effect in the repeat runs, not every such curve was filed as active; further: nearly all actives have a fitted effect of over 40% in size)
In short: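 PGC/ERR cells (2,000/well) plated 6 h, then compound-treated for 17.5 h at 37 C. Viability measured by CellTiter-Fluor fluorescence after 30 min at 37 C, multiplexed with the pathway assay.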

[11] = molecular target: Nuclear receptor subfamily 1 group I member 3 (Homo sapiens) (UniProt Q14994); experiment: qHTS assay to identify small molecule antagonists of the constitutive androstane receptor (CAR) signaling pathway (AID 1224838); further: nearly all actives have a fitted effect of over 40% in size
In short: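 HepG2 cells stably carrying hCAR and a CYP2B6-2.2kb luciferase reporter, seeded 4 hrs before compound (15 concentrations). Stimulated with 50 nM CITCO for 24 hr at 37 C. ONE-Glo luminescence read after 30 min at room temperature.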

[12] = qHTS assay to identify small molecule antagonists of the estrogen related receptor signaling pathway with the pleiotropic PPARgamma coactivator (PGC) from Tox21 10K library (AID 1224841; call rule not given here; further: actives are mostly falling curves and most rising ones were filed inactive; nearly all actives have a fitted effect of over 50% in size)
In short: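 PGC/ERR cell line, 2,000 cells/well, pre-incubated 6 hours at 37 C, then exposed to compounds for 18 hours at 37 C; luciferase read with One-Glo luminescence after 30 min at room temperature.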

[13] = qHTS assay to identify small molecule agonists of the estrogen related receptor signaling pathway with the pleiotropic PPARgamma coactivator (PGC) from Tox21 10K library (AID 1224842); further: nearly all actives have a fitted effect of over 15% in size
In short: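 PGC/ERR reporter cells (NTP line) were seeded 2,000 per well, rested 6 h at 37 C/5% CO2, then pin-dosed with compounds in DMSO for 18 h at 37 C; luciferase read by One-Glo luminescence after 30 min at room temperature.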

[14] = molecular target: Thyrotropin receptor (Homo sapiens) (UniProt P16473); experiment: qHTS assay to identify small molecule agonists of the thyroid stimulating hormone receptor (TSHR) signaling pathway (AID 1224843; calls by dose curve; further: nearly all actives have a fitted effect of over 45% in size)
In short: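 Cell line HEK293 with TSHR; density 800/well. Exposure 30 min RT. Readout HTRF cAMP (cAMP-d2/anti-cAMP-cryptate), 1 h RT before reading.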

[15] = qHTS assay to identify small molecule antagonists of the estrogen related receptor (ERR) signaling pathway - cell viability counter screen (AID 1224818)
In short: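 ERR cells, 2,000 per well, compound added after 6 h and incubated 17.5 h at 37 C. Viability read by CellTiter-Fluor fluorescence after a further 30 min at 37 C.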

[16] = qHTS assay to identify small molecule antagonists of the estrogen related receptor signaling pathway with the pleiotropic PPARgamma coactivator (PGC) cell viability counter screen (AID 1224822)
In short: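 PGC/ERR cells rested 6 h, then compound-treated 17.5 h at 37 C. CellTiter-Fluor added for 30 min at 37 C, viability measured by fluorescence intensity.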

[17] = activation: at 73.3 µM (top of the series) unless noted
On the % scale 0 is the no-effect control and ±100 the full control effect.

Thyrotropin receptor (Homo sapiens), sequence (P16473 whole entry, looked up): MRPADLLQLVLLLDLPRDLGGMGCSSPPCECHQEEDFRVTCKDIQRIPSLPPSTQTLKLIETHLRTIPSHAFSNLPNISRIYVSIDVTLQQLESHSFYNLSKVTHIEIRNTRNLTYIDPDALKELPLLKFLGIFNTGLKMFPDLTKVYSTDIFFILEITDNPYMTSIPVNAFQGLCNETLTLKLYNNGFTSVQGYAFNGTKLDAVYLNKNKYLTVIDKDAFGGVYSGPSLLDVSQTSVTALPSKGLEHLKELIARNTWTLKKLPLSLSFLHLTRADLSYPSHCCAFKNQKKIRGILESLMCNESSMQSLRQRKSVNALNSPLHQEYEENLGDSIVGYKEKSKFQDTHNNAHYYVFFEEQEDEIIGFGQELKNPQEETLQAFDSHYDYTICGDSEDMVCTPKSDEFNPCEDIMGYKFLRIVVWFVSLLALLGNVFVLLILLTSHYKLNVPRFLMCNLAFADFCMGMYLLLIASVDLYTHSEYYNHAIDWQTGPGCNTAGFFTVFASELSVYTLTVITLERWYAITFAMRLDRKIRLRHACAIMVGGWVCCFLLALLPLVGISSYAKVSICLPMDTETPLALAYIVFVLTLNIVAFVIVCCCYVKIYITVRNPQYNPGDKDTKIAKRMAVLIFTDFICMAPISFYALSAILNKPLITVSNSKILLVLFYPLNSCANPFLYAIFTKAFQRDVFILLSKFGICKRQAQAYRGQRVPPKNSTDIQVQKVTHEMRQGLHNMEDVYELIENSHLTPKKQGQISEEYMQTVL
Nuclear receptor subfamily 1 group I member 3 (Homo sapiens), sequence (Q14994 whole entry, looked up): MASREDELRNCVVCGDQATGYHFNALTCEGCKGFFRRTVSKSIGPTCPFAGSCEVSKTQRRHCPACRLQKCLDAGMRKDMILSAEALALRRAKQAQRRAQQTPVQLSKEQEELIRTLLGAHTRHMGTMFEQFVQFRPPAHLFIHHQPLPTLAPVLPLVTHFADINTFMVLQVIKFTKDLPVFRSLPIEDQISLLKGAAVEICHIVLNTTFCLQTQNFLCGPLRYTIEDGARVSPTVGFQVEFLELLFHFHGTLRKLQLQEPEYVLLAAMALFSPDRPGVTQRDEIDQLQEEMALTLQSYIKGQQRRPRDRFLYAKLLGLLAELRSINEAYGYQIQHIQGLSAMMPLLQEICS
Luciferin 4-monooxygenase (Photinus pyralis), sequence (P08659 whole entry, looked up): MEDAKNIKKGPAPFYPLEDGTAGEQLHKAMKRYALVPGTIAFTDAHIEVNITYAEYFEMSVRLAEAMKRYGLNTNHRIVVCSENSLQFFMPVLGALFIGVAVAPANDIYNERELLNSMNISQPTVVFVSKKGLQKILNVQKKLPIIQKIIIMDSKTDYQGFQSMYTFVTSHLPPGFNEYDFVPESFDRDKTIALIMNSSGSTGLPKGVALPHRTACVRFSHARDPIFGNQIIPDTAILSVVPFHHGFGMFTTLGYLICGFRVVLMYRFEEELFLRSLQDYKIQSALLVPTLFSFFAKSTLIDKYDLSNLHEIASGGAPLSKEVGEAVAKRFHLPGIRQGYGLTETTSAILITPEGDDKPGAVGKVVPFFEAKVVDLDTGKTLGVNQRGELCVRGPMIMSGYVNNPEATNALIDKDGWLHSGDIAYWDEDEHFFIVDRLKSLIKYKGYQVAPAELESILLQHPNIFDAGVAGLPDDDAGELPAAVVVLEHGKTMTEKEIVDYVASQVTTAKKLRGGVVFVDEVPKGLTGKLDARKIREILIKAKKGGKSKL

CCOC(=O)C(C)Oc1ccc(Oc2cnc3cc(Cl)ccc3n2)cc1 (stereo not drawn)
inactive: Potency [1] | Potency [2] | Potency [3] | Potency [4, 17] | Potency [5] | Potency [6] | Potency [7] | Potency [8] | Potency [9] | Potency [10]

Oc1c(Cl)ccc(Cl)c1Cl
inactive: Potency [1] | Potency [2] | Potency [3] | Potency [4, 17] | Potency [5] | Potency [6] | Potency [7] | Potency [8] | Potency [11] | Potency [9] | Potency [10] | Potency [12] | Potency [13]

Nc1ccc(N)c(Cl)c1
active: Potency [1] 24.5 µM and 49 µM | Potency [5] 61 µM and 54.5 µM
inactive: Potency [2] | Potency [3] | Potency [4, 17] | Potency [6] | Potency [7] | Potency [8]

c1ccc2c(c1)[nH]c1ccccc12
39.2 µM (active) and inactive: Potency [6]
active: Potency [9] 60.1 µM
inactive: Potency [1] | Potency [2] | Potency [3] | Potency [4, 17] | Potency [5] | Potency [7] | Potency [8] | Potency [11] | Potency [10]

CCCOCCO
inactive: Potency [1] | Potency [2] | Potency [3] | Potency [4, 17] | Potency [5] | Potency [6] | Potency [7] | Potency [8] | Potency [11] | Potency [9] | Potency [10] | Potency [14]

C/C=C/C(=O)N(CC)c1ccccc1C
active: Potency [9] 27.3 µM
inactive: Potency [1] | Potency [2] | Potency [3] | Potency [4, 17] | Potency [5] | Potency [6] | Potency [7] | Potency [8] | Potency [11] | Potency [10] | Potency [12] | Potency [13] | Potency [14]

CCCCCCCCCCCCO
inactive: Potency [1] | Potency [2] | Potency [3] | Potency [4, 17] | Potency [5] | Potency [7] | Potency [8] | Potency [11] | Potency [9] | Potency [10] | Potency [14]
active: Potency [6] 31.3 µM

O=C(O)c1ccc(O)cc1
inactive: Potency [1] | Potency [2] | Potency [3] | Potency [4, 17] | Potency [5] | Potency [6] | Potency [7] | Potency [8] | Potency [9] | Potency [10] | Potency [12] | Potency [13] | Potency [14]

Cc1ccc2c(c1)C(=O)OC2=O
inactive: Potency [1] | Potency [2] | Potency [3] | Potency [4, 17] | Potency [5] | Potency [6] | Potency [7] | Potency [8] | Potency [11] | Potency [9] | Potency [10]

Cc1ccc(C)c(O)c1
inactive: Potency [1] | Potency [2] | Potency [3] | Potency [4, 17] | Potency [5] | Potency [6] | Potency [7] | Potency [8] | Potency [11] | Potency [9] | Potency [10] | Potency [14]

O=C(O)CCCC(=O)O
inactive: Potency [1] | Potency [2] | Potency [3] | Potency [4, 17] | Potency [5] | Potency [6] | Potency [7] | Potency [8] | Potency [11] | Potency [9] | Potency [10] | Potency [14]

Nc1cc([N+](=O)[O-])ccc1C(=O)O
active: Potency [6] 64.6 µM and 35.6 µM
inactive: Potency [1] | Potency [2] | Potency [3] | Potency [4, 17] | Potency [5] | Potency [7] | Potency [8] | Potency [11] | Potency [9] | Potency [10] | Potency [14]

C=CCOC(=O)C(=C)C
inactive: Potency [1] | Potency [2] | Potency [3] | Potency [4, 17] | Potency [5] | Potency [6] | Potency [7] | Potency [8] | Potency [11] | Potency [9] | Potency [10] | Potency [12] | Potency [13] | Potency [14]

CCc1cccc2c3c([nH]c12)C(CC)(CC(=O)O)OCC3 (stereo not drawn)
inactive: Potency [1] | Potency [2] | Potency [3] | Potency [4, 17] | outcome [15] | outcome [16] | Potency [5] | Potency [6] | Potency [7] | Potency [8] | Potency [9] | Potency [10] | Potency [14]

Brc1nc2ccccc2s1
active: Potency [6] 39.8 µM
inactive: Potency [1] | Potency [2] | Potency [3] | Potency [4, 17] | Potency [5] | Potency [7] | Potency [8] | Potency [9] | Potency [10] | Potency [14]

Cc1ccc(C(C)(C)C)cc1
active: activation [4, 17] 0.0823% [at 94.8 µM]
inactive: Potency [1] | Potency [2] | Potency [3] | activation ([4]; at 73.3 µM (top of the series)) -0.68% | Potency [5] | Potency [6] | Potency [7] | Potency [8] | Potency [11] | Potency [9] | Potency [10] | Potency [14]

CCO[Si](CCCNC(N)=O)(OCC)OCC
inactive: Potency [1] | Potency [2] | Potency [3] | Potency [4, 17] | Potency [5] | Potency [6] | Potency [7] | Potency [8] | Potency [11] | Potency [9] | Potency [10] | Potency [12] | Potency [13] | Potency [14]

COCCOCCOCCO
inactive: Potency [1] | Potency [2] | Potency [3] | Potency [4, 17] | Potency [5] | Potency [6] | Potency [7] | Potency [8] | Potency [9] | Potency [10] | Potency [12] | Potency [13] | Potency [14]
